{
  "source": "ChEMBL document CHEMBL3988442",
  "about": "“University of Dundee, Small-Polar-MMV Screening Library” (2021)",
  "key": {"[1]": {"molecular_target": "T1, Aspartate--tRNA(Asp/Asn) ligase (Mycobacterium tuberculosis (strain ATCC 25618 / H37Rv)) (UniProt P9WFW3)", "T1 sequence (whole entry)": "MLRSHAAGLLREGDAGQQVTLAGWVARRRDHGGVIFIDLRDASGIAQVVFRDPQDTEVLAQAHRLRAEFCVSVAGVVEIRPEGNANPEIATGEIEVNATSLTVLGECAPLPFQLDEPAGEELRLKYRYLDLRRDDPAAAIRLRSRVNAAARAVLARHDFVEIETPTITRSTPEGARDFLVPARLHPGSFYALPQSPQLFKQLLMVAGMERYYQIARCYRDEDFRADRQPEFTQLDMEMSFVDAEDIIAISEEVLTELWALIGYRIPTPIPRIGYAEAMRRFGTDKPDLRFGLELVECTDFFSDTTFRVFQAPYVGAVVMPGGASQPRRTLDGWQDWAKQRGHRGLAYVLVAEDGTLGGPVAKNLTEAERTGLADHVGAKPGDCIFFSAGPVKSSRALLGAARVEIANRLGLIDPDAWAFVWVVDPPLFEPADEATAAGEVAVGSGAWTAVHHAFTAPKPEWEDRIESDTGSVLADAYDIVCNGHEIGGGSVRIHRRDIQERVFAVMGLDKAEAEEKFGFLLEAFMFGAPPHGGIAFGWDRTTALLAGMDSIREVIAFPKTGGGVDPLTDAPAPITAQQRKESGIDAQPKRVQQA", "assay": "Assay for Asp RNA synthetase-1 from Mycobacterium tuberculosis", "format": "functional", "design": "scale not given: direction of the effect not stated beside the values", "settings": "30 µM"}, "[2]": {"molecular_target": "Shiga toxin 2 (Escherichia coli O157:H7) (UniProt P09385+P09386)", "assay": "E. coli 0.157:H7 Shiga Toxin SOP - stx2 screening assay", "format": "functional", "design": "scale not given: direction of the effect not stated beside the values", "settings": "30 µM"}},
  "data": [
    {"molecule": "O=C(C1CCOCC1)N1CCc2ncnc(-c3ccc(F)cc3)c2CC1", "values": [
      {"measurement": "Percent Effect", "setting": "[1]", "value": -1.43, "unit": "%"},
      {"measurement": "Percent Effect", "setting": "[2]", "value": -14, "unit": "%"}
    ]},
    {"molecule": "O=C(c1cnco1)N1C[C@@H]2CC[C@H](Oc3ccccc3F)[C@@H]2C1", "values": [
      {"measurement": "Percent Effect", "setting": "[1]", "value": -1.03, "unit": "%"},
      {"measurement": "Percent Effect", "setting": "[2]", "value": -75.8, "unit": "%"}
    ]},
    {"molecule": "CNc1cncc(C2CCCN2C(=O)c2ccc3oc(C)cc3c2)n1", "note": "(stereo not given)", "values": [
      {"measurement": "Percent Effect", "setting": "[1]", "value": 0.779, "unit": "%"},
      {"measurement": "Percent Effect", "setting": "[2]", "value": -4.12, "unit": "%"}
    ]},
    {"molecule": "COCC1CN(C(=O)c2ccoc2C)Cc2nccn2C1", "note": "(stereo not given)", "values": [
      {"measurement": "Percent Effect", "setting": "[1]", "value": 4.54, "unit": "%"},
      {"measurement": "Percent Effect", "setting": "[2]", "value": -11.3, "unit": "%"}
    ]},
    {"molecule": "CCn1ccnc1CN1C[C@@H](CN2CCCC2)[C@@H](CO)C1", "values": [
      {"measurement": "Percent Effect", "setting": "[1]", "value": -3.33, "unit": "%"},
      {"measurement": "Percent Effect", "setting": "[2]", "value": 6.48, "unit": "%"}
    ]},
    {"molecule": "Cc1ccc(CN2CCCC3(CCN(S(=O)(=O)N(C)C)C3)C2)o1", "note": "(stereo not given)", "values": [
      {"measurement": "Percent Effect", "setting": "[1]", "value": 0.162, "unit": "%"},
      {"measurement": "Percent Effect", "setting": "[2]", "value": 10.6, "unit": "%"}
    ]},
    {"molecule": "O=C(NCC(Cc1cccc(F)c1)N1CCCC1=O)c1ccccc1", "note": "(stereo not given)", "values": [
      {"measurement": "Percent Effect", "setting": "[1]", "value": -2.27, "unit": "%"},
      {"measurement": "Percent Effect", "setting": "[2]", "value": -0.947, "unit": "%"}
    ]},
    {"molecule": "O=C(c1ccc(Cl)c(Cl)c1)N1CCCC(n2cncn2)C1", "note": "(stereo not given)", "values": [
      {"measurement": "Percent Effect", "setting": "[1]", "value": -2.85, "unit": "%"},
      {"measurement": "Percent Effect", "setting": "[2]", "value": 15.6, "unit": "%"}
    ]},
    {"molecule": "O=c1c2ccccc2nc2n1C(CSc1ccc(Cl)cc1Cl)CN2", "note": "(stereo not given)", "values": [
      {"measurement": "Percent Effect", "setting": "[1]", "value": 4.53, "unit": "%"},
      {"measurement": "Percent Effect", "setting": "[2]", "value": 9.69, "unit": "%"}
    ]},
    {"molecule": "CN(C(=O)c1cccc(C(=O)NS(C)(=O)=O)c1)c1ccccc1", "values": [
      {"measurement": "Percent Effect", "setting": "[1]", "value": 9.93, "unit": "%"},
      {"measurement": "Percent Effect", "setting": "[2]", "value": -20.1, "unit": "%"}
    ]},
    {"molecule": "N#CC1CCCN(c2nc(-c3ccccc3)nc3c2CCNCC3)C1", "note": "(stereo not given)", "values": [
      {"measurement": "Percent Effect", "setting": "[1]", "value": 0.524, "unit": "%"},
      {"measurement": "Percent Effect", "setting": "[2]", "value": -18.1, "unit": "%"}
    ]},
    {"molecule": "Cc1nc(CN(C)C2CCN(Cc3ccno3)C2)no1", "note": "(stereo not given)", "values": [
      {"measurement": "Percent Effect", "setting": "[1]", "value": -4.76, "unit": "%"},
      {"measurement": "Percent Effect", "setting": "[2]", "value": -31.6, "unit": "%"}
    ]},
    {"molecule": "COC(=O)COc1cccc(NS(=O)(=O)c2cc(C(=O)O)cs2)c1", "values": [
      {"measurement": "Percent Effect", "setting": "[1]", "value": -3.15, "unit": "%"},
      {"measurement": "Percent Effect", "setting": "[2]", "value": -53.3, "unit": "%"}
    ]},
    {"molecule": "Cc1nc(C)n(C2CCCN(C(=O)c3cc(C(N)=O)cs3)C2)n1", "note": "(stereo not given)", "values": [
      {"measurement": "Percent Effect", "setting": "[1]", "value": -5.92, "unit": "%"},
      {"measurement": "Percent Effect", "setting": "[2]", "value": -13.1, "unit": "%"}
    ]},
    {"molecule": "CSCCC(CO)NC(=O)c1sc(-c2ccccc2Cl)nc1C", "note": "(stereo not given)", "values": [
      {"measurement": "Percent Effect", "setting": "[1]", "value": -2.58, "unit": "%"},
      {"measurement": "Percent Effect", "setting": "[2]", "value": -30.8, "unit": "%"}
    ]},
    {"molecule": "CC(C)N(C)Cc1nnc2n1CCN(Cc1ccncc1)CC2", "values": [
      {"measurement": "Percent Effect", "setting": "[1]", "value": 3.87, "unit": "%"},
      {"measurement": "Percent Effect", "setting": "[2]", "value": 1.49, "unit": "%"}
    ]},
    {"molecule": "COc1ncc(-c2nccn2CCN(C)C)cn1", "values": [
      {"measurement": "Percent Effect", "setting": "[1]", "value": -0.836, "unit": "%"},
      {"measurement": "Percent Effect", "setting": "[2]", "value": -6.87, "unit": "%"}
    ]},
    {"molecule": "C=C(C)C(=O)N1CCC(C(=O)c2cc(C)cnc2N)CC1", "values": [
      {"measurement": "Percent Effect", "setting": "[1]", "value": -5.78, "unit": "%"},
      {"measurement": "Percent Effect", "setting": "[2]", "value": -12, "unit": "%"}
    ]},
    {"molecule": "CCOCCN1CCN(Cc2cccc(C(=O)N(C)C)c2)CC1", "values": [
      {"measurement": "Percent Effect", "setting": "[1]", "value": -3.67, "unit": "%"},
      {"measurement": "Percent Effect", "setting": "[2]", "value": -26.9, "unit": "%"}
    ]},
    {"molecule": "Cc1ccc(NC(=O)C(C)N2CCCN(c3nccs3)CC2)c(C)c1", "note": "(stereo not given)", "values": [
      {"measurement": "Percent Effect", "setting": "[1]", "value": -4.7, "unit": "%"},
      {"measurement": "Percent Effect", "setting": "[2]", "value": -49.5, "unit": "%"}
    ]},
    {"molecule": "CN(Cc1cn2c(n1)CN(CC1CC1)CC2)Cc1ccco1", "values": [
      {"measurement": "Percent Effect", "setting": "[1]", "value": 3.75, "unit": "%"},
      {"measurement": "Percent Effect", "setting": "[2]", "value": -1.46, "unit": "%"}
    ]},
    {"molecule": "CN(Cc1cnn(C)c1)C(=O)NC1CCS(=O)(=O)C1", "note": "(stereo not given)", "values": [
      {"measurement": "Percent Effect", "setting": "[1]", "value": -2.67, "unit": "%"},
      {"measurement": "Percent Effect", "setting": "[2]", "value": 14.6, "unit": "%"}
    ]},
    {"molecule": "Cc1cc(NC(=O)C(c2cccc(F)c2)N2CCOCC2)ccn1", "note": "(stereo not given)", "values": [
      {"measurement": "Percent Effect", "setting": "[1]", "value": 5, "unit": "%"},
      {"measurement": "Percent Effect", "setting": "[2]", "value": -6.3, "unit": "%"}
    ]},
    {"molecule": "Cc1nc(C)n(CC2CCCN(Cc3nnc(C(C)(C)C)o3)C2)n1", "note": "(stereo not given)", "values": [
      {"measurement": "Percent Effect", "setting": "[1]", "value": 1.32, "unit": "%"},
      {"measurement": "Percent Effect", "setting": "[2]", "value": 1.5, "unit": "%"}
    ]},
    {"molecule": "Cn1ccnc1CC1CCCN(C(=O)Nc2cccn(C)c2=O)C1", "note": "(stereo not given)", "values": [
      {"measurement": "Percent Effect", "setting": "[1]", "value": 2.75, "unit": "%"},
      {"measurement": "Percent Effect", "setting": "[2]", "value": -3.01, "unit": "%"}
    ]}
  ]
}
